Screening results from PubChem.
TDP1 block: TDP1 (human) enzyme inhibition; recombinant TDP1, AlphaScreen DNA substrate cleavage; Potency, µM (top dose mostly 130 µM), for the others: at the top dose activity change, negative = inhibition, usual class: inhibitors; 350,000 compounds, 0.28% hits; AID 485290; note: % is set by controls: 0 for no effect and ±100 for the full control effect; nearly all actives have a fitted effect of over 40% in size
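Signal: AlphaScreen proximity between streptavidin donor and anti-FITC acceptor beads on intact substrate. Reaction: Tdp1 1 nM, substrate 15 nM final, 5 min RT after 15 min compound preincubation.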
TDP1 cell CPT: DT40-hTDP1 cell growth loss with CPT; chicken DT40 Tdp1-/-;hTDP1 cells + 20 nM CPT, ATP luminescence, 48 h; Potency, µM (highest dose often 46.2 µM), without a hit: at the top dose activity change, negative = growth inhibition, most hits filed as inhibitors; 420,000 compounds, 12% hits; AID 686979; note: % is set by controls: 0 for no effect and ±100 for the full control effect; nearly all actives have a fitted effect of over 55% in size
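Chicken DT40 Tdp1-/- cells stably complemented with human TDP1 were seeded at 400 cells/well in medium containing 20 nM camptothecin, exposed to pin-transferred compounds, and grown at 37 °C for at least 48 hr. Viability was read as ATP luminescence.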
TDP1 cell noCPT: qHTS for Inhibitors of human tyrosyl-DNA phosphodiesterase 1 (TDP1): qHTS in cells in absence of CPT; Potency, µM (series often up to 46.2 µM), without a hit: at the top dose activity change, negative = growth inhibition, most hits filed as inhibitors; 420,000 compounds, 15% hits; DT40 Tdp1-/- hTDP1 cells, no CPT, ATP luminescence, 48 h; AID 686978, 2013; note: % is set by controls: 0 for no effect and ±100 for the full control effect; nearly all actives have a fitted effect of over 55% in size
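Chicken DT40 Tdp1-/- cells complemented with human TDP1, screened without camptothecin (DMSO vehicle only), 400 cells/well. Compounds pin-transferred, cells incubated at 37 °C for at least 48 hr. Growth read as ATP-dependent luminescence (CellTiter-Glo, 30 min at RT).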
ClpP mod: qHTS Assay for Activators of ClpP. Potency, µM (top dose mostly 57.5 µM), without a hit: top-dose activity change, negative = active. AID 651965, 2013. 340,000 compounds, 1.9% hits. purified B. subtilis ClpP, FRET peptide cleavage, 20 min. ATP-dependent Clp protease proteolytic subunit (Bacillus subtilis (strain 168)), P80244; active = well fitted falling curve with a large enough effect; inconclusive = small, poorly fitted or top-dose-only effect; inactive = no such curve, though single readings can be large or run the other way; note: the source files actives as falling curves though it sought activators and does not explain the sign; nearly all actives have a fitted effect of over 65% in size
Target sequence (P80244 whole entry, looked up): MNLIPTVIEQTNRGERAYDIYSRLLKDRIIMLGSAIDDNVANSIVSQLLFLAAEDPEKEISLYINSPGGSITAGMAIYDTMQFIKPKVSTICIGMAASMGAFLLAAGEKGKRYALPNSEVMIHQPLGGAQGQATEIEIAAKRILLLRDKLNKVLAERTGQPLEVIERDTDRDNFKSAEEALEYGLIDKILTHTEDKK
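ClpP 10 microg/mL final, pH 8 Tris/KCl buffer with BSA, glycerol, Tween-20; compound pinned in; FRET-FV substrate; RT 20 min; Ex320/Em430; ΔFRET vs ADEP 5.8 microM, DMSO, no enzyme.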
* = called active by the depositor; [ ] = another dose, or the depositor's remark. Most compounds without a hit are left out; they make up all but 17% or so of the library. Unless noted, calls come from the whole dose curve; as a rule, active = well fitted curve in the direction sought with a large enough effect; inconclusive = small, poorly fitted or top-dose-only effect, or another doubt; inactive = no such curve, though single readings can be large; an effect the other way counts as inactive or inconclusive. Potency is the fitted concentration of half-maximal effect.

Screening CCOC(=O)C1CCC(CN(Cc2ccc(OC)cc2)S(=O)(=O)c2ccc(F)c(C(=O)Nc3c(C)cccc3C)c2)CC1 (stereo not drawn) returned TDP1 block 5%, TDP1 cell CPT inconclusive, TDP1 cell noCPT inconclusive and ClpP mod 1%.
COC(=O)c1sc(-c2ccc(Cl)cc2)cc1N was read as TDP1 block 0%, TDP1 cell CPT 1%, TDP1 cell noCPT -1% and ClpP mod 2%.
CCOc1ccc(NC(=O)COc2nsnc2N2CCOCC2)cc1 was read as TDP1 block 3%, TDP1 cell CPT 16µM*, TDP1 cell noCPT 13µM* and ClpP mod -2%.
COCCc1ncc(CN2CCCC(C(=O)Nc3cccc(-c4cccc(C)c4)c3)C2)cn1 (stereo not drawn) was read as TDP1 block 3%, TDP1 cell CPT inconclusive, TDP1 cell noCPT 23µM* and ClpP mod -2%.
For COc1ccccc1CNC(=O)COc1cc2c(c3oc(=O)cc(C)c13)CCC(C)(C)O2 the results were TDP1 cell CPT 23µM*, TDP1 cell noCPT 23µM* and ClpP mod 5%.
`CCOc1ccc(C(=O)N(c2ccccn2)C2CCCCC2)cc1` gave TDP1 block 3%, TDP1 cell CPT inconclusive, TDP1 cell noCPT -19% and ClpP mod -2%.
O=C(NCc1ccccn1)c1ccc(N2CCCC2)c([N+](=O)[O-])c1 was read as TDP1 block 2%, TDP1 cell CPT 24% and TDP1 cell noCPT -15%.
Cc1ccc2nc(-c3ccccc3N)[nH]c2c1 was read as TDP1 block 0%, TDP1 cell CPT -25% and TDP1 cell noCPT inconclusive.
Screening CCCCNC(=O)C1CCC(Cn2c(=O)c3sccc3n(CC(=O)Nc3ccccc3)c2=O)CC1 (stereo not drawn) returned TDP1 block 6%, TDP1 cell CPT 15µM*, TDP1 cell noCPT inconclusive and ClpP mod -1%.
`Cc1ccc(Cn2cc(C(=O)c3ccc(C)cc3)c(=O)c3ccc(C)nc32)cc1` gave TDP1 block 5%, TDP1 cell CPT inconclusive, TDP1 cell noCPT inconclusive and ClpP mod -3%.
Screening Cc1ncc([N+](=O)[O-])n1CCN1C(=O)c2ccccc2C1=O returned TDP1 cell CPT 0%, TDP1 cell noCPT -1% and ClpP mod 2%.
For CCOc1ccc(C2OC34CCCCC3C(C#N)(C#N)C2(C#N)C(=N)O4)cc1OC (stereo not drawn) the results were TDP1 block -5%, TDP1 cell CPT 13µM*, TDP1 cell noCPT 16µM* and ClpP mod inconclusive.
Screening C=C(C)C(=O)Nc1cccc(C2=NOC3(C2)C[C@@H](C(N)=O)N(C(=O)C2(C)CC2)C3)c1 (stereo partly drawn) returned TDP1 block 11µM*, TDP1 cell CPT 1%, TDP1 cell noCPT -14% and ClpP mod 0%.
Screening CC1CCN(Cc2c(C(=O)N/N=C/c3ccc(C(F)(F)F)cc3)nnn2-c2nonc2N)CC1 returned TDP1 block 2%, TDP1 cell CPT inconclusive and TDP1 cell noCPT inconclusive.
Screening COc1ccc(N2C(=O)CC(Sc3nc(C)c4c(n3)CCCC4)C2=O)cc1 (stereo not drawn) returned TDP1 block -1%, TDP1 cell CPT 18µM*, TDP1 cell noCPT 23µM* and ClpP mod 1%.
Screening Cc1ccc(N=Nc2ccc(O)c3ncccc23)cc1C returned TDP1 block 8%, TDP1 cell CPT 2.3µM*, TDP1 cell noCPT 2.3µM* and ClpP mod 0%.
NC[C@@H]1O[C@@H](O[C@H]2[C@H](O)[C@H](O[C@@H]3O[C@H](CO)[C@@H](O)[C@H](N)[C@@H]3O)[C@@H](N)C[C@H]2N)[C@H](N)C[C@@H]1O was read as TDP1 block 16%[21 µM].
CC1=NN(C(=O)Cc2ccccc2)C(O)(c2ccccc2)C1 (stereo not drawn) was read as TDP1 block 5%, TDP1 cell CPT 2.9µM* and TDP1 cell noCPT 4.1µM*.
Screening COc1ccc(OC)c(N(CC(=O)O)S(=O)(=O)c2ccc(OC)c(OC)c2)c1 returned TDP1 block 2%, TDP1 cell CPT 2%, TDP1 cell noCPT -4% and ClpP mod 1%.
